The text below walks through data of the antibiotic and cytotoxicity screens of Wong et al. (2023).

Out of some 39,000 compounds screened, about 1,500 (3.8%) were called active. The entries come from a sample that favours actives as a whole.

The subject of this test is HSkMC (human skeletal muscle cells). Briefly: cytotoxicity call (relative viability < 0.9). The note with it: 10 µM.
Regarding `COc1ccccc1CNC(=O)C[C@@H]1C[C@H]2c3cc(NC(=O)c4ccc5c(c4)OCO5)ccc3O[C@H]2[C@@H](CO)O1`, the cytotoxicity call was “inactive”.

With `COc1cc(Nc2ncc3c(n2)-c2ccc(Cl)cc2C(c2c(F)cccc2OC)=NC3)ccc1C(=O)O`, the cytotoxicity call was “active”. With `COc1ccc(NC(=O)N(C)C[C@H]2OCCCC[C@H](C)Oc3ccc(NC(=O)c4ccccc4)cc3C(=O)N([C@H](C)CO)C[C@H]2C)cc1` the entry was “inactive”; with `C[C@H](CO)N1C[C@H](C)[C@H](CN(C)C(=O)NC2CCCCC2)Oc2c(NC(=O)Nc3cccc4ccccc34)cccc2C1=O`, “active”. With `Cc1ccc(-c2cnc(-c3ccc(Br)cc3)o2)cc1` the entry was “inactive”; with `C[C@H]1CN([C@@H](C)CO)C(=O)c2cccc(NC(=O)Nc3ccc(C(F)(F)F)cc3)c2O[C@@H]1CN(C)S(=O)(=O)c1ccc(F)cc1`, “inactive”; with `COc1ccc(NC(=O)N(C)C[C@H]2OCCCC[C@H](C)Oc3ccc(NC(=O)c4ccncc4)cc3C(=O)N([C@H](C)CO)C[C@@H]2C)cc1`, “inactive”.

Take `C[C@H]1CN([C@@H](C)CO)C(=O)c2cccc(NS(=O)(=O)c3ccc(Cl)cc3)c2O[C@@H]1CN(C)Cc1ccc(-c2ccccc2)cc1`: the cytotoxicity call was “inactive”. With `Cc1cccc(C(=O)N2CCC[C@@H](Cn3cc(C(C)(C)N)nn3)C2)c1C` the entry was “inactive”; with `COc1ccc(NC(=O)N(C)C[C@@H]2Oc3ccc(NS(=O)(=O)c4c(C)noc4C)cc3CC(=O)N([C@@H](C)CO)C[C@H]2C)cc1`, “inactive”; with `O=C(C[C@@H]1C=C[C@@H](NC(=O)c2cccc(F)c2)[C@@H](CO)O1)NCCN1CCCC1`, “inactive”.

As for `C[C@H]1CN([C@@H](C)CO)C(=O)c2cccc(NC(=O)Nc3ccc4c(c3)OCO4)c2O[C@@H]1CN(C)Cc1ccc(-c2ccccc2)cc1`, the cytotoxicity call is “inactive”. With `CN1C(=O)c2cc(NS(=O)(=O)c3cccc(F)c3)ccc2OC[C@H]2O[C@H](CC(=O)NCCN3CCCCC3)CC[C@@H]21` the entry was “inactive”; with `C[C@H]1CN([C@@H](C)CO)C(=O)c2cc(NC(=O)Nc3ccc(F)cc3)ccc2O[C@@H]1CN(C)Cc1ccc(-c2ccccc2)cc1`, “inactive”; with `N=C(N)N/N=C1\CCc2c(C(=N)N)cccc21`, “active”. With `C[C@@H]1CN([C@@H](C)CO)C(=O)c2cc(NC(=O)NC3CCCCC3)ccc2O[C@H]1CN(C)Cc1ccc(Oc2ccccc2)cc1` the entry was “active”. With `CC(C)C#Cc1cnc2c(c1)C(=O)N([C@H](C)CO)C[C@H](C)[C@H](CN(C)S(=O)(=O)c1cn(C)cn1)O2` the entry was “inactive”; with `COc1cc(N2CCC(N3CCN(C)CC3)CC2)ccc1Nc1ncc(Cl)c(Nc2ccccc2S(=O)(=O)C(C)C)n1`, “active”; with `COc1ccc(NC(=O)Nc2ccc3c(c2)C(=O)N([C@H](C)CO)C[C@H](C)[C@H](CN(C)C(=O)Nc2ccc(C(F)(F)F)cc2)OCCCC[C@H](C)O3)cc1`, “inactive”.

Regarding `C[C@@H]1CN([C@H](C)CO)C(=O)c2cc(N(C)C)ccc2O[C@@H](C)CCCCO[C@H]1CN(C)Cc1ccc(C(=O)Nc2ccccc2N)cc1`, the cytotoxicity call was “inactive”. With `CC(C)NC(=O)N(C)C[C@@H]1Oc2ccc(NS(=O)(=O)c3ccccc3)cc2C(=O)N([C@@H](C)CO)C[C@@H]1C` the entry was “inactive”. With `C[C@@H](NC(=O)C[C@@H]1CC[C@H](NC(=O)CN2CCOCC2)[C@H](CO)O1)c1ccccc1` the entry was “inactive”; with `CNC(=O)C[C@@H]1CC[C@@H]2[C@H](COc3ccc(NC(=O)c4ccc(C(F)(F)F)cc4)cc3C(=O)N2C)O1`, “inactive”. In the case of `Cc1nnnn1CC(=O)Nc1ccc(F)cc1`, the cytotoxicity call was “inactive”. With `COc1ccc2c3c([nH]c2c1)[C@@H](CO)N(C[C@]13CN(CC2CCCCC2)C1)C(=O)Nc1cccc(c1)F` the entry was “active”; with `COc1ccc2c3c([nH]c2c1)[C@H](CO)N(CC1CCCCC1)C[C@]13CCN(CC1)C(=O)Nc1cccc(c1)F`, “inactive”; with `COc1ccc(NC(=O)Nc2ccc3c(c2)CC(=O)N([C@H](C)CO)C[C@H](C)[C@H](CN(C)Cc2ccc(-c4ccccc4)cc2)O3)cc1`, “inactive”.

Regarding `Cc1[nH]c(=O)[nH]c(=O)c1S(=O)(=O)N1CCC[C@H](C(=O)NCCc2c[nH]c3ccc(F)cc23)C1`, the cytotoxicity call was “inactive”. With `Cc1coc2c1C(=O)C(=O)c1c-2ccc2c1CCCC2(C)C` the entry was “active”. With `COc1nc(=NC(=O)NS(=O)(=O)Nc2cccc3cccnc23)nc(OC)[nH]1` the entry was “active”; with `O=C(N[C@H]1CCN(C(=O)c2cc(C(F)(F)F)cc(C(F)(F)F)c2)[C@H](Cc2ccc(Cl)cc2)C1)c1ccnc2ccccc12`, “active”. For `COc1ccc2c3c([nH]c2c1)[C@H](CO)N(CC1CCCCC1)C[C@]13CN(C1)C(=O)Nc1cccc(c1)F`, the cytotoxicity call is “inactive”. As for `CC(C)C[C@H](NP(=O)(O)O[C@H]1O[C@@H](C)[C@@H](O)[C@@H](O)[C@@H]1O)C(=O)N[C@H](Cc1c[nH]c2ccccc12)C(=O)O`, the cytotoxicity call is “inactive”.

Consider `CC(C)(C)S(=O)N1Cc2cc(C(=O)NCc3ccc4c(c3)OCO4)nc(-c3cccc(-c4cccc(F)c4)c3)c2[C@H]1CCO` (stereo partly specified), for which the cytotoxicity call is “inactive”.

Regarding `CC(C)NC(=O)N(C)C[C@H]1Oc2ccc(NS(=O)(=O)c3cn(C)cn3)cc2C(=O)N([C@H](C)CO)C[C@@H]1C`, the cytotoxicity call is “inactive”. Consider `COc1ccc(-c2oc3c(CC=C(C)C)c(OC4OC(CO)C(O)C(O)C4O)cc(O)c3c(=O)c2OC2OC(C)C(O)C(O)C2O)cc1` (stereo unspecified), for which the cytotoxicity call is “inactive”. In the case of `Cc1ccc(S(=O)(=O)Nc2ccc3c(c2)C(=O)N([C@@H](C)CO)C[C@@H](C)[C@@H](CN(C)C(=O)Nc2cccc4ccccc24)OCCCC[C@H](C)O3)cc1`, the cytotoxicity call was “inactive”. With `COc1ccc2c3c([nH]c2c1)[C@@H](CO)N(CC1CCCC1)C[C@]13CCN(CC1)C(=O)c1ccc(cc1)F` the entry was “active”. With `C[C@H]1CCCCO[C@H](CN(C)C(=O)Nc2cccc3ccccc23)[C@@H](C)CN([C@@H](C)CO)C(=O)c2cc(NS(=O)(=O)c3ccc(Cl)cc3)ccc2O1` the entry was “inactive”.

With `C[C@@H]1CCCCO[C@H](CN(C)C(=O)NC2CCCCC2)[C@@H](C)CN([C@@H](C)CO)C(=O)c2cc(NC(=O)Nc3ccc(C(F)(F)F)cc3)ccc2O1`, the cytotoxicity call is “inactive”. With `Cc1noc(C)c1NC(=O)N(C)C[C@H]1Oc2c(NC(=O)c3cnccn3)cccc2C(=O)N([C@@H](C)CO)C[C@@H]1C` the entry was “inactive”; with `CNC[C@H]1OCCCC[C@@H](C)Oc2ccc(NS(=O)(=O)c3cn(C)cn3)cc2C(=O)N([C@@H](C)CO)C[C@@H]1C`, “inactive”. As to `C[C@@H]1CN([C@H](C)CO)C(=O)c2ccccc2-c2ccccc2CO[C@@H]1CN(C)Cc1cccc(C(F)(F)F)c1`, the cytotoxicity call was “inactive”.
